Results reported in the supplement of paper PMC6555819.

Tests used:
Assay in all cases: PBM binding z-score (relative to random genomic background probes); higher = stronger binding; sequences stand for … in GC…GCGATTGACAGCGTAGAATGAAGG
[1] = test system: RARb homodimer (NR concentration 270 nM)
In short: (§1)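 The probes on custom Agilent 4×180K protein-binding microarrays were double-stranded, with 34-nt variable regions bearing direct-repeat seeds, single-nucleotide variants, half-site ablations and random human genomic background sequences. Incubation lasted 1 h with ligand-free nuclear receptor dimers in PBS pH 7.4, 2% milk, 0.02% Triton X-100, 1 mM DTT, 0.2 mg/mL BSA and 0.4 mg/ml salmon testes DNA. Antibodies against each partner (one per run) detected bound dimers, and fluorescence scans were regression-normalized. Binding z-scores take the random background probes as reference.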

[2] = test system: RARg:RXRa (NR concentration 270 nM, RXRa partner concentration 90 nM)
In short: as §1

[3] = test system: RARg homodimer (NR concentration 270 nM)
In short: as §1

[4] = test system: RXRa DBDmut IVT, anti-RXR (DBD mutation: RXRa K156A/R161A, NR concentration 90 nM)
In short: as §1

[5] = test system: RXRa homodimer (NR concentration 180 nM)
In short: as §1

[6] = test system: THRa:RXRa (NR concentration 90 nM, RXRa partner concentration 90 nM)
In short: as §1

[7] = test system: THRa homodimer (NR concentration 90 nM)
In short: as §1

[8] = test system: VDR homodimer (NR concentration 270 nM)
In short: as §1

Sequence	PBM binding z-score [1]	PBM binding z-score [2]	PBM binding z-score [3]	PBM binding z-score [4]	PBM binding z-score [5]	PBM binding z-score [6]	PBM binding z-score [7]	PBM binding z-score [8]
TGAATGAGGTTATAAGATCAGGGACCGTTGCAAA	0.518	1.43	0.648	0.574	1.83	1.75	0.103	0.401
AGAACGAGGGCACGCTGAGTTGATAGCAGAGTAG	1.21	2.08	2.42	1.95	1.36	1.83	-0.0157	1.98
GATACAGCGTCAAGGCCAGAGTACGCGTATTGAT	-0.276	-0.245	0.129	-0.11	-0.253	-0.179	-0.406	0.0516
TGAATGAGGTTATAAGATCAGGTAACGTTGCAAA	0.391	1.41	1.13	0.758	1.87	2.61	1.06	0.507
CTCGAAAGGTCGTGCTCAAGTGAGTATACCAAAC	2.33	4.27	3.66	2.31	4.62	2.31	-0.0165	1.15
GCTAGCAGGCCATTTGGGTCACTCGATGACGGGC	1.9	0.925	1.25	0.253	0.666	1.66	0.48	0.416
CCTCGGAGGAAAGAAGGTCAGAGCTGTCCGCTTT	2.71	1.88	1.67	0.0436	1.44	1.93	-0.547	0.00914
CCTACTGGGCCATTCAGAGGTCTTTGATCATATG	0.406	0.221	0.17	-0.165	-0.258	0.0585	-0.237	-0.313
ATATGTAGGTTAAGGGTTATTCAGGTTGGTTCGC	1.91	2.11	1.34	0.963	2.75	2.37	1.52	1.83
CTACGAAGGTGAACAAGGTCGTTGATTACTATTC	2.4	2.2	1.98	1.51	2.21	2.91	1.08	2.46
CCTAGTTGGTCAGAAGGTCACACACCGGATATGA	4.46	4.85	4.38	0.926	4.4	3.12	1.59	2.21
CTCGAAAGGTCGTGCTCAGTTGAGTATACCAAAC	2.57	4.35	3.63	1.71	4.77	2.66	0.251	0.971
CCTTACGGGTCACGAGGTTATACCACGACGAGCG	3.83	6.22	5.35	1.77	7.21	3.84	1.13	2.24
CCGAGTAGGTTATGAGGCATTCAGGCAACGGTGA	0.133	0.306	0.215	0.178	0.451	0.303	0.0556	0.0236
CAAACTAGGTCATCCAGGACAGTGAATACATTGA	3.12	4.15	4.93	2.37	3.09	3.76	2.38	2.21
ATATATAGGTTATCGGGTCATTCAGTTTGCGCAT	3.49	3.74	2.97	2.18	4.13	3.51	3.2	4.39
CCTTACGAGTCAAGGTTATAGCACGGGTGGTACG	1.07	0.83	0.637	0.174	1.07	1.58	0.715	0.529
CGTCCAAGTTCAATGCTAGGTCAGTGAAAGCATT	3.86	5.74	4.36	4.53	2.5	3.53	1.21	4.43
CCTACTGGGCCATTCAGAGGCCATTGATCATATG	0.918	0.62	0.424	-0.152	-0.147	0.255	-0.212	-0.0106

Sequence	PBM binding z-score [1]	PBM binding z-score [2]	PBM binding z-score [3]	PBM binding z-score [4]	PBM binding z-score [5]	PBM binding z-score [6]	PBM binding z-score [7]	PBM binding z-score [8]
CCTACTGGGCCACGAATGGTCATTGATTCAGTGA	0.417	-0.0594	0.262	-0.448	-0.409	-0.231	-0.537	-0.38
TCTATTCGTTGATTAGGGCAACCGAAACAGCGGA	0.244	0.485	0.548	0.758	0.477	0.404	0.073	-0.134
CGTCCCAGGTCAGAGAGGTCAGTGAATGCCGAGT	4.89	5.03	5.73	1.72	4.33	4.24	2.92	4.31
CCAGACACGTGAAAGGTAACTCAGTCTGGTACGC	-0.128	-0.098	0.0725	0.166	0.263	0.166	-0.268	-0.17
CCTAGTTGGTCAGGAGGTCAGACACCGGATATGA	3.57	3.8	3.09	0.173	2.74	2.43	1.11	1.42
CCGACTGGGGCAAGGTTAACATAACGCACAGCCA	1.47	1.3	1.3	-0.45	1.38	1.37	-0.033	0.172
TCTATTAGTTGACGGGCAACCGACGAGTCCGTTT	-0.1	0.0549	-0.0135	1.46	0.417	-0.223	-0.348	0.718
TATACAGGGTCAAAGGCCGGAGTACGAATGTCGA	3.45	5.49	4.9	2.94	6.66	3.34	0.872	3.02
TCTTGTAGAGCAAAGGTTAAGAAAGCCGAAGCCT	1.17	1.43	0.586	-0.181	2.6	1.06	-1.14	-0.734
CGTCCAAGGTCAAGGTCAGTCAAAGAGACTCGAA	5.15	6.95	7.59	4.09	6.7	4.16	3.61	3.55
CCTTACGGGTCACTCCAGGTTATAGTATCGGAGT	3.16	4.38	4.25	1.55	4.67	5.23	0.63	1.7
TCAGACAGGTGAAGCTAACTCAGGTACGCAGTCG	0.0204	0.241	0.351	0.962	0.617	0.525	-0.351	-0.124
AGAACGAGGGTAATGAGTTGATAGCACGGGTGGC	-0.134	0.312	0.371	0.405	0.5	-0.0331	-0.615	1.53
TCTTGTAGATCAAAGGTTAAGATAGCCGAAGCCT	1.61	2.19	1.11	0.675	3.56	1.38	-0.548	0.153
CCTTACGAGTCACTGACAGGTTATAGCATTTGGA	1.23	1.22	0.808	0.998	0.893	0.852	0.813	0.964
ATCTCTAGGTCACAAGTTCAGTGAAAGAGAGGAC	4.24	5.58	6.02	2.17	4.04	3.4	2.36	3.53
CTCGAAAGGTCGTGCTCCGGTGAGTATACCAAAC	3.04	5.03	3.94	2.08	5.18	3.06	0.517	1.26
TCATATAGGTAGTACAGGTGAAAGTCGGCATCTA	0.475	0.549	0.317	1.32	1.02	0.404	0.361	0.606
TCTCGGAGGACACGAAAGGTCCGAGCTCGACATC	0.997	0.805	1.35	0.605	0.384	1.62	0.526	0.0895

Sequence	PBM binding z-score [1]	PBM binding z-score [2]	PBM binding z-score [3]	PBM binding z-score [4]	PBM binding z-score [5]	PBM binding z-score [6]	PBM binding z-score [7]	PBM binding z-score [8]
CCGAGTGGGGCAAAGGTTACCATACTCAGTACGA	2.45	3.55	1.75	0.25	3.67	1.86	-0.359	0.16
ACAGACAGGTGAGTGAAGGTGACTCAGCTGGACG	0.821	0.36	0.791	-0.543	0.523	2	-0.223	-0.311
TCATATTGGTAAAGGTGAAAGTCGAACGATATGA	1.33	1.28	0.994	0.405	1.79	1.08	-0.164	-0.179
CCTGCTAGGTCATGATCAGCTAATCTACAGTATG	2.57	3.89	4.57	1.65	2.85	2.75	0.661	0.00806
ATCTCTAGGTAAAGTTCAGTGATAGATCGATAGA	2.44	2.15	2.58	1.56	1.42	1.2	0.236	2.09
CAAACTAGGTCACGAATGGTCAAAGTCGAATGAC	3.87	4.77	5.18	1.61	3.82	3.74	1.51	0.784
GATACAGGGTCAAGGCAAGAGTACGCGTATTGAT	3.45	5.5	5.14	2.63	6.28	3.72	1.16	2.31
TCTGCTAGGTCAGTTGGTCAGCTAGCGAGCTGCC	2.51	2.7	3.71	0.477	0.644	1.18	-0.284	-0.49
CCTACTGGGCCACGAAAGGTCATTCATTCAGTGA	4.77	4.77	4.33	0.665	5.17	3.8	0.995	2.83
TTTACAGGGTCAAAGGCCAGAGTACGAATGTCGA	3.46	5.91	5.11	3.13	6.94	3.63	0.893	2.97
CGTCCAAGGTGAGAGAGGTCAGTGAATGCCGAGT	4.13	3.38	3.7	0.994	2.89	3.33	1.95	3.07
GCTAGTTGGTCAGTAAAAGGGCACACACCGGTCG	2.59	1.6	1.32	-0.382	0.632	0.395	-0.0299	0.271
TCGAGTAGGTTAGTCGGGGCCTTCAGCCAACATA	-0.149	-0.47	-0.571	0.14	-0.278	1.57	-0.433	-0.455
GCTCGGAGGACAACGTCAGAGCTTTGTCCGTAGA	-0.35	-0.399	0.158	0.00939	-0.87	0.242	-0.468	-0.803
GCTTACGGGTCAAACGTTATAGCATGAATAGAAT	2.24	4.8	4.42	2.47	5.6	2.24	-0.707	1.11
AATACAGGGTCACTAGGCCACAGTAGGTACGAAT	3.36	5.36	4.87	2.86	5.56	3.38	1.32	2.95
ATGTCTAGGTAAGACTCAGTTCAGTGAAGAACGC	0.578	0.0385	0.257	0.0481	0.0164	0.567	0.326	1.07
GAGACTGGGGCAAAGCAGGTTACCATAAGGTTGG	1.54	0.842	0.776	-0.396	0.474	3.14	0.644	-0.202
GCTATCAGGCCATTTGGGTCACTCAATGACGGGC	2.39	1.19	1.66	0.754	0.858	2.55	1.57	0.781
